Inconclusive results are not listed. A call without a number means that no potency is given here. Active and inactive are the calls of the source. Calls come from the whole dose curve; as a rule, active = well fitted inhibition curve with a large enough effect; inconclusive = small, poorly fitted or top-dose-only effect; inactive = no such curve, though single readings can be large or run the other way.
biological target: Luciferin 4-monooxygenase (Photinus pyralis) (UniProt P08659); assay: FLuc inhibitory activity for the follow-up compounds in a biochemical assay with an in-house formulation of detection reagent; conditions: purified FLuc, luminescence; series mostly up to 25.6 µM
Text: NCGC Assay Overview: Firefly (Photinus pyralis) luciferase is one of the most commonly used transcriptional reporters. It is considered one of the more dynamically responsive reporters - that is, responsive to changes in reporter transcription - as it requires no post-translational modifications and is enzymatically active directly after protein synthesis (Wood, 1998). With no endogenous expression in mammalian cells and without the requirement of external excitation, it offers very little background signal, thus generally providing excellent signal to background for most assays. Previous profiling work to determine the prevalence of compounds that affect FLuc enzymatic activity (PubChem AID 411) identified that ~3% of the MLSMR library (then at ~72K) inhibited FLuc (Auld et al., 2008). […] Of the compounds identified in this profile that inhibited FLuc, 151 compounds were selected for further analysis, in an effort to better understand their mode of inhibiting FLuc. The assay described here was to determine the activity of the compounds in a FLuc assay that used an in-house formulation of detection reagent.
NCGC Assay Protocol Summary: Reagents: 300mM Tris-HCl, 300mM Trizma base, 300mM MgCl, 1% Triton-X100, 5mM DTT, 500uM Coenzyme A trilithium salt (Sigma #C3019),450uM ATP (Sigma #A7699), 1mM D-luciferin sodium salt monohydrate (Biosynth #L8240); 10nM P. pyralis luciferase (Sigma #L9506) Control compounds used were two known firefly luciferase inhibitors (3-(5-(3-chlorophenyl)-1,2,4-oxadiazol-3-yl)benzoic acid and 5-(2-fluorophenyl)-3-phenyl-1,2,4-oxadiazole), and DMSO. Assay Summary: Six microliters of buffer containing firefly luciferase (final concentrations: 50mM Tris acetate, 10nM P. pyralis luciferase) are dispensed into each well of a Greiner white, solid-bottom 1536-well format plate using a flying reagent dispenser (FRD). These assay plates were then treated with 23nL of compound or DMSO using a Kalypsys pin tool, which allows for delivery of a 12-point intraplate titration of each compound to the assay plate (quantitative HTS), with final compound concentrations ranging from approximately ~25uM to 0.1nM. Three microliters of 3X in-house detection reagent was then delivered by FRD to each well (final concentrations in assay: 300mM Tris-HCl, 300mM Trizma base, 300mM MgCl, 1% Triton-X100, 5mM DTT, 500uM Coenzyme A trilithium salt, 450uM ATP, 1mM D-luciferin sodium salt monohydrate). Luciferase activity was then measured using a ViewLux CCD imager (PerkinElmer), with an average exposure time of 2-30 seconds (2X binning, medium/high gain).

Sequence of Luciferin 4-monooxygenase (Photinus pyralis) (P08659 whole entry, looked up): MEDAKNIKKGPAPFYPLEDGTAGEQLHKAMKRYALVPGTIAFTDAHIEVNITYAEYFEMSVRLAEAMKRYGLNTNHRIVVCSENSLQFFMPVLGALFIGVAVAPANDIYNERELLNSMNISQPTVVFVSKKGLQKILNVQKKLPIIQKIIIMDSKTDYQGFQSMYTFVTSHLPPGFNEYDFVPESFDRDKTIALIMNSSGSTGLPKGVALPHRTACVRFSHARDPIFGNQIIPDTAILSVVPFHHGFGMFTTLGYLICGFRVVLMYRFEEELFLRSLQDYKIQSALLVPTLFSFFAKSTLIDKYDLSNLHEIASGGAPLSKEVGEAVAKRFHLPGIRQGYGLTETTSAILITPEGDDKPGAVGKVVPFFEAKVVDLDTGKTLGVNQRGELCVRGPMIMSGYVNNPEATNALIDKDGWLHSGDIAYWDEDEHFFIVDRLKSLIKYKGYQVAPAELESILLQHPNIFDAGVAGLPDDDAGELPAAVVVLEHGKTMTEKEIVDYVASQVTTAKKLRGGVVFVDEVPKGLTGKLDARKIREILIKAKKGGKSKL

**Q.** Which Potency does the source give for `CN(C)c1cccc(C(=O)Nc2ccc(-c3nc4ccccc4s3)cc2)c1` here?
**A.** inactive

**Q.** How did the Potency turn out when `COc1ccccc1C(=O)Nc1ccc(C(=O)Nc2ccccc2C(=O)O)cc1` was run?
**A.** inactive

**Q.** How did the Potency turn out when `Cc1cccc(C(=O)Nc2ccc(-c3nc4ccccc4s3)cc2Cl)c1` was run?
**A.** inactive

**Q.** For `COc1ccc(NS(=O)(=O)c2cccc(C(=O)Nc3ccccc3C(=O)O)c2)cc1`, which Potency is on record?
**A.** inactive

**Q.** With `O=C(O)c1ccccc1NC(=O)c1ccccc1Nc1ccccc1` as the molecule, how does the Potency read?
**A.** inactive

**Q.** For `Nc1ccccc1-c1nc2ccccc2s1`, which Potency is on record?
**A.** inactive

**Q.** How did the Potency turn out when `COc1cc(C(=O)Nc2cc(C)c(O)c(-c3nc4ccccc4s3)c2)cc(OC)c1OC` was run?
**A.** inactive

**Q.** How did the Potency turn out when `O=C(Nc1ccccc1C(=O)O)c1cccc(C(=O)Nc2ccccc2C(=O)O)c1` was run?
**A.** inactive

**Q.** For `Cc1ccc(C(=O)O/N=C(\N)c2ccccn2)cc1`, which Potency is on record?
**A.** 0.0619 µM (active)

**Q.** Which Potency does the source give for `Cc1c(NC(=O)c2cc(-n3cnnc3)ccc2Cl)cccc1-c1nc2ccccc2s1` here?
**A.** inactive

**Q.** With `CC(C)(C)C(=O)Nc1ccc(-c2nc3ccccc3s2)cc1` as the molecule, how does the Potency read?
**A.** 0.0219 µM (active)

**Q.** `Cc1c(NS(C)(=O)=O)cccc1-c1nc2ccccc2s1` was tested. Which Potency did it give?
**A.** inactive

**Q.** For `O=C(Nc1ccccc1C(=O)O)c1ccc(NC(=O)C2CC2)cc1`, which Potency is on record?
**A.** 7.79 µM (active)

**Q.** For `Cc1ccc2sc(-c3ccc(N)cc3)nc2c1`, which Potency is on record?
**A.** 6.19 µM (active)

**Q.** For `COc1ccc(C(=O)Nc2ccccc2C(=O)N/N=C/c2ccc(O)c(OC)c2)cc1`, which Potency is on record?
**A.** 0.011 µM (active)

**Q.** How did the Potency turn out when `Cc1c(C)c2ccc(OCC(=O)Nc3ccccn3)c(C)c2oc1=O` was run?
**A.** 0.0874 µM (active)

**Q.** `COc1ccc2nc(NC(=O)c3nc(S(=O)(=O)Cc4ccc(C)cc4)ncc3Cl)sc2c1` was tested. Which Potency did it give?
**A.** inactive

**Q.** Which Potency does the source give for `CCOc1c(Cl)cc(C(=O)Nc2ccccc2C(=O)O)cc1Cl` here?
**A.** inactive

**Q.** Which Potency does the source give for `O=C(O)c1ccc(NC(=O)c2cc(S(=O)(=O)N3CCCCC3)c(Cl)cc2Cl)cc1` here?
**A.** inactive

**Q.** `COc1ccc2nc(NC(=O)c3ccco3)sc2c1` was tested. Which Potency did it give?
**A.** 6.94 µM (active)

**Q.** For `COc1ccc(CC(=O)Nc2cccc(C(=O)Nc3ccccc3C(=O)O)c2)cc1OC`, which Potency is on record?
**A.** inactive

**Q.** With `Nc1ccc2nc(-c3ccccc3)sc2c1` as the molecule, how does the Potency read?
**A.** 2.19 µM (active)

**Q.** With `CN=c1scc(-c2ccccc2F)n1/N=C/c1ccc[nH]1` as the molecule, how does the Potency read?
**A.** 0.123 µM (active)

**Q.** Which Potency does the source give for `COc1ccc2nc(NC(=O)Cc3cccs3)sc2c1` here?
**A.** inactive

**Q.** With `O=C(Nc1c(Cl)cc(Cl)cc1-c1nc2ccccc2s1)c1ccc(Br)o1` as the molecule, how does the Potency read?
**A.** 13.8 µM (active)

**Q.** Which Potency does the source give for `O=C(Cc1ccc(Cl)cc1)Nc1cccc(C(=O)Nc2ccccc2C(=O)O)c1` here?
**A.** inactive

**Q.** With `CC(=O)Oc1ccc(C(=O)Nc2ccccc2C(=O)Nc2ccc(C(=O)O)cc2)cc1` as the molecule, how does the Potency read?
**A.** inactive

**Q.** Which Potency does the source give for `Cc1ccc(C(=O)Nc2ccc(C(=O)O)cc2)cc1S(=O)(=O)Nc1ccccc1` here?
**A.** inactive

**Q.** With `COc1ccc(C(=O)Nc2nc3ccc(OC)cc3s2)cc1` as the molecule, how does the Potency read?
**A.** inactive

**Q.** For `O=C(O)c1ccc(NC(=O)c2ccccc2NC(=O)c2cccc(Br)c2)cc1`, which Potency is on record?
**A.** inactive

**Q.** `Cc1ccc2sc(-c3ccc(NC(=O)c4cc(-n5cnnc5)ccc4Cl)cc3)nc2c1` was tested. Which Potency did it give?
**A.** inactive

**Q.** For `COc1ccc2nc(NC(=O)c3ccc(NS(=O)(=O)c4cccs4)cc3)sc2c1`, which Potency is on record?
**A.** inactive

**Q.** For `COc1ccc2nc(NC(=O)c3cccs3)sc2c1`, which Potency is on record?
**A.** inactive

**Q.** How did the Potency turn out when `Cc1ccc2nc(-c3ccc(N)cc3)sc2c1` was run?
**A.** 4.91 µM (active)

**Q.** `COc1cc(OC)cc(C(=O)Nc2ccc(-c3nc4ccccc4s3)c(C)c2)c1` was tested. Which Potency did it give?
**A.** inactive

**Q.** `Cc1ccc(S(=O)(=O)N2CCN(C(=O)c3ccccc3-c3nc4ccccc4s3)CC2)c(C)c1` was tested. Which Potency did it give?
**A.** inactive

**Q.** For `O=C(Nc1ccccc1C(=O)O)c1cc(S(=O)(=O)Nc2ccccc2)ccc1Cl`, which Potency is on record?
**A.** inactive

**Q.** How did the Potency turn out when `O=C(Nc1ccccc1-c1nc2ccccc2s1)c1cccnc1` was run?
**A.** inactive

**Q.** Which Potency does the source give for `Cc1ccc(C(=O)Nc2ccc(C(=O)O)cc2)cc1S(=O)(=O)NCc1ccccc1` here?
**A.** inactive

**Q.** `CCOc1ccc(C(=O)Nc2ccccc2C(=O)O)cc1` was tested. Which Potency did it give?
**A.** 6.94 µM (active)

— PubChem BioAssay AID602475 (National Center for Advancing Translational Sciences (NCATS), 2012)
